In PubChem BioAssay (NCATS):
Records with an inconclusive call do not appear. Activity calls are given as the source filed them. The call rests on the fitted dose curve; in most records, active means well fitted curve in the direction sought with a large enough effect; inconclusive means small, poorly fitted or top-dose-only effect, or another doubt; inactive means no such curve, though single readings can be large; an effect the other way counts as inactive or inconclusive.

Tests used:
[1] = P-glycoprotein substrates identified in KB-3-1 adenocarcinoma cell line, qHTS therapeutic library screen (AID 1346986); further: nearly all actives have a fitted effect of over 60% in size;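 further: potency means the concentration at half of the fitted maximal effect; potency is for cytotoxicity meaning loss of cell viability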
Summary of the method: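 Viability by CellTiter-Glo after 72 h compound exposure at 37 degree C, 5% CO2. Cytotoxic call: curve class -1.1 to -2.4, maximum response >50%, AC50 < 10 uM, compared across KB-3-1 and P-gp-overexpressing KB-8-5-11.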

[2] = P-glycoprotein substrates identified in KB-8-5-11 adenocarcinoma cell line, qHTS therapeutic library screen (AID 1346987); further: nearly all actives have a fitted effect of over 65% in size; further: potency means the concentration at half of the fitted maximal effect
Summary of the method: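 In this qHTS, P-gp-rich KB-8-5-11 cells received library compounds across a concentration range. Viability was quantified by luminescence after 72 h at 37 degree C.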

[3] = Primary qHTS for inhibitors of nuclear receptor binding SET domain protein 2 (NSD2) in an isogenic RCH-ACV NSD2 p.E1099K mutant (9B) (AID 1645876); further: potency means the concentration at half of the fitted maximal effect; nearly all actives have a fitted effect of over 70% in size
[4] = Primary qHTS for inhibitors of nuclear receptor binding SET domain protein 2 (NSD2) in an RCH-ACV wild type WT cells (2C) (AID 1645877); further: potency means the concentration at half of the fitted maximal effect; nearly all actives have a fitted effect of over 70% in size
[5] = target: Glutathione peroxidase 1 (Homo sapiens) (UniProt P07203); assay: Primary qHTS Assay for Inhibitors of Recombinant Selenoprotein Glutathione Peroxidase 1 (GPX1) (AID 1845191); further: on the % scale 0 is the no-effect control and ±100 the full control effect; nearly all actives have a fitted effect of over 65% in size
Summary of the method: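 GR-coupled readout: NADPH consumption tracked by fluorescence, ex 340/em 450 nm, at t=0 and after 15 min at RT. Final mix 10 nM GPX1, 1 mM GSH, 0.5 mM CHP, 0.5 mM NADPH, 100 nM GR, 0.01% BSA, following 30 min enzyme–compound preincubation.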

[6] = Viability counterscreen for antagonist of constitutive androstane receptor (CAR) against the NCATS DSHEA and TCM libraries (AID 1794837);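 further: compound exposure lasted 24 h before viability reading; 0% is about no effect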
Summary of the method: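 Counterscreen performed in a 1536-well qHTS format using HepG2-CYP2B6-hCAR cells; samples titrated in the presence of 48 uM CITCO, with viability measured fluorometrically (405/540 nm) after 24 h.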

[7] = Viability counterscreen for agonist of constitutive androstane receptor (CAR) against the NCATS DSHEA and TCM libraries (AID 1794838); further: 0% is about no effect
Summary of the method: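 Multiplexed counterscreen: after 24 h compound exposure with 0.75 uM PK11195, HepG2-CYP2B6-hCAR viability was quantified fluorimetrically (CellTiter-Fluor, 405/540 nm) prior to the ONE-Glo luciferase read.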

[8] = target: Nuclear receptor subfamily 1 group I member 3 (Homo sapiens) (UniProt Q14994); assay: Primary qHTS for agonist of constitutive androstane receptor (CAR) against the NCATS DSHEA and TCM libraries (AID 1794839);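 further: HepG2 cells expressing human CAR with a CYP2B6 reporter plus PK11195 antagonist; 0% is about no effect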
Summary of the method: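 Concentration–response screen in HepG2-CYP2B6-hCAR cells under 0.75 µM PK11195; 24 h exposure; luminescent reporter signal with multiplexed fluorescent viability.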

[9] = HepG2 viability counterscreen (readout 2: ATP content) against the NCATS DSHEA and TCM libraries (AID 1794840);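 further: HepG2 cells exposed to substances for about 24 h; 0% is about no effect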
Summary of the method: (§1)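 After HepG2 cells attach for ~4 h, substances are added and incubated ~24 h at 37C, 5% CO2. GF-AFC fluorescence then CellTiter-Glo luminescence give protease and ATP readouts.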

[10] = HepG2 viability counterscreen (readout 1: protease activity) against the NCATS DSHEA and TCM libraries (AID 1794841);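 further: cells exposed to compounds for about 24 h before the protease read; 0% is about no effect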
Summary of the method: as §1

[11] = target: Cytochrome P450 2D6 (Homo sapiens) (UniProt P10635); assay: qHTS for inhibitors of CYP2D6 against the NCATS DSHEA and TCM libraries (AID 1919972); further: on the % scale 0 is the no-effect control and ±100 the full control effect
Summary of the method: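 qHTS, concentration–response format with most substances from 19.5 nM. CYP2D6 + pro-luciferin substrate, 15 min with compound, then 1x NADPH regen, 30–45 min RT dark. Glo detection 30 min, luminescence. Quinidine control.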

[12] = target: Cytochrome P450 2C9 (Homo sapiens) (UniProt P11712); assay: qHTS for inhibitors of CYP2C9 against the NCATS DSHEA and TCM libraries (AID 1919973); further: potency means the concentration at half of the fitted maximal effect
Summary of the method: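 Substances were tested against enzyme with a pro-luciferin substrate; minus-enzyme wells served as background. After NADPH-initiated oxidation (30-45 min, RT), light was generated with P450-Glo reagent.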

[13] = KB-3-1 P-gp reporter qHTS against the NCATS DSHEA and TCM libraries (AID 1919975); further: 0% is about no effect
Summary of the method: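 Cell viability qHTS: 500 KB-3-1 cells/well, substances in titration, ~72 h, 37C; luminescent CellTiter-Glo read.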

[14] = target: Cytochrome P450 1A2 (Homo sapiens) (UniProt P05177); assay: qHTS for inhibitors of CYPIA2 against the NCATS DSHEA and TCM libraries (AID 1919976); further: series mostly up to about 37 µM; on the % scale 0 is the no-effect control and ±100 the full control effect
Summary of the method: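 Luminescence read-out: pro-luciferin converted to D-luciferin by CYP1A2, detected with P450-Glo reagent after 30 min RT. Enzyme plus substrate got compounds for 15 min RT; NADPH regeneration solution (final 1x) started a 30-45 min reaction, light-protected.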

[15] = qHTS Counterscreen for compound interference against the NCATS DSHEA and TCM libraries (AID 1919978); settings: firefly luciferase detection reagent interference, luminescence;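 further: compounds preincubated with 1 µM D-luciferin or buffer before detection reagent; % of control where 0% means no effect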
Summary of the method: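 Interference check: test samples were incubated with D-luciferin (final 1 uM) or buffer only for 15 min, room temperature, in a qHTS titration up to 39.8 uM, then developed with detection reagent and read by luminescence.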

[16] = Dual reporter qHTS for agonist of Pregnane X Receptor (hPXR) against the NCATS DSHEA and TCM libraries: Fluorescence readout (AID 1920058); further: 0% is about no effect
Summary of the method: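 Fluorescence read-out for cell viability: CellTiter-Fluor, 1 h at 37 °C, Ex/Em 405/540 nm. This followed ~24 h treatment of hPXR-Luc HepG2 cells with substances in agonist mode.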

[17] = target: Nuclear receptor subfamily 1 group I member 2 (Homo sapiens) (UniProt O75469); assay: Dual reporter qHTS for agonist of Pregnane X Receptor (hPXR) against the NCATS DSHEA and TCM libraries: Luminescence readout (AID 1920059); further: 0% is about no effect
Summary of the method: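 hPXR-Luc HepG2 cells, 2000/well in 5% charcoal-stripped FBS medium, attached 5 h, then exposed 24 h at 37C to compounds. Viability by CellTiter-Fluor, then luciferase luminescence with ONE-Glo.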

[18] = target: Nuclear receptor subfamily 1 group I member 2 (Homo sapiens) (UniProt O75469); assay: Dual reporter qHTS for antagonist of Pregnane X Receptor (hPXR) against the NCATS DSHEA and TCM libraries: Luminescence Readout (AID 1920060);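 further: HepG2 cells carrying hPXR luciferase reporter stimulated with rifampicin at 2 µM; 0% is about no effect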
Summary of the method: (§2)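 hPXR-Luc HepG2 cells exposed 24 h at 37 C to compounds with 2 uM rifampicin in antagonist mode; luciferase luminescence measured by ONE-Glo, with CellTiter-Fluor viability read beforehand.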

[19] = Dual reporter qHTS for antagonist of Pregnane X Receptor (hPXR) against the NCATS DSHEA and TCM libraries: Fluorescence Readout (AID 1920061); further: 0% is about no effect
Summary of the method: as §2

Nuclear receptor subfamily 1 group I member 2 (Homo sapiens), sequence (O75469 whole entry, looked up): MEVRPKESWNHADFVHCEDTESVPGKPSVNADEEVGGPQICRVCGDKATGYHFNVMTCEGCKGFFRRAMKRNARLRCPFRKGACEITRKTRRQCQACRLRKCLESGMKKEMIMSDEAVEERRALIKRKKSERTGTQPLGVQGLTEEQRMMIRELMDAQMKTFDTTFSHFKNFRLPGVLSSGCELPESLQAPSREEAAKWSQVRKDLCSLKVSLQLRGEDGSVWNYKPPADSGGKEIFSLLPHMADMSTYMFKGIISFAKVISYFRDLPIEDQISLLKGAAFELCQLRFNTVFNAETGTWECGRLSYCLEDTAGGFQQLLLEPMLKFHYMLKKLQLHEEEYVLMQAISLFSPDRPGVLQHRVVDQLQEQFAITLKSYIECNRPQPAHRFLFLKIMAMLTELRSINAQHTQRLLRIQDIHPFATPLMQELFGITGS
Cytochrome P450 2C9 (Homo sapiens), sequence (P11712 whole entry, looked up): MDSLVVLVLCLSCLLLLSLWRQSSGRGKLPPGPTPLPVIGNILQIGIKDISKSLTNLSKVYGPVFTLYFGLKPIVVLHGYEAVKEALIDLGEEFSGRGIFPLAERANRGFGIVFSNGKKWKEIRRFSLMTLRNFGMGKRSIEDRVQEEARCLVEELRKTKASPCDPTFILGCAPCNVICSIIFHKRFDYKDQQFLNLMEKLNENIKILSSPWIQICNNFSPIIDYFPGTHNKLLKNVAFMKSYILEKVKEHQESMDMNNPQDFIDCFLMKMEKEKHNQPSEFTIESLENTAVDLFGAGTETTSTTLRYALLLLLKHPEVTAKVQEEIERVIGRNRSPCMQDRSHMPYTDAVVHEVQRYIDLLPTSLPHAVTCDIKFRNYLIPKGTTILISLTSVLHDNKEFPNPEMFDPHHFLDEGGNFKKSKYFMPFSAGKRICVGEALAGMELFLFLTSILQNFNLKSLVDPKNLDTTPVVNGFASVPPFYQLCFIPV
Cytochrome P450 2D6 (Homo sapiens), sequence (P10635 whole entry, looked up): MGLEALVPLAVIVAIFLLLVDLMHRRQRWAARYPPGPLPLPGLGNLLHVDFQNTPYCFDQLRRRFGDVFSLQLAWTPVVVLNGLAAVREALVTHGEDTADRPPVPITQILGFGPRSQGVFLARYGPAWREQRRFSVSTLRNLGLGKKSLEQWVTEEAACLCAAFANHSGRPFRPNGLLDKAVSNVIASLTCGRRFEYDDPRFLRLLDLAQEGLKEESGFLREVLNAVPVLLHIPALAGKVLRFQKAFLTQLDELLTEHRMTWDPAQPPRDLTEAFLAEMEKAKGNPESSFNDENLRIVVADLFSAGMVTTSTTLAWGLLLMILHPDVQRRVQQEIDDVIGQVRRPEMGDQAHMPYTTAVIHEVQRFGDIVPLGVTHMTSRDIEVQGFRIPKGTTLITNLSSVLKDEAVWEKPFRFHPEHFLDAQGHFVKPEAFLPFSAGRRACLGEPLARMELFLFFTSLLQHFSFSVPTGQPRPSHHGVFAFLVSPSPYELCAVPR
Glutathione peroxidase 1 (Homo sapiens), sequence (P07203 whole entry, looked up): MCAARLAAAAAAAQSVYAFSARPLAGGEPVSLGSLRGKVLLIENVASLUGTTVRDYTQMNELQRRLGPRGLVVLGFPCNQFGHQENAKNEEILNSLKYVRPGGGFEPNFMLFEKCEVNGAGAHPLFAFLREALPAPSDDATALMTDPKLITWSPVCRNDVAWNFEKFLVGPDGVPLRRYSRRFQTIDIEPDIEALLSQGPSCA
Cytochrome P450 1A2 (Homo sapiens), sequence (P05177 whole entry, looked up): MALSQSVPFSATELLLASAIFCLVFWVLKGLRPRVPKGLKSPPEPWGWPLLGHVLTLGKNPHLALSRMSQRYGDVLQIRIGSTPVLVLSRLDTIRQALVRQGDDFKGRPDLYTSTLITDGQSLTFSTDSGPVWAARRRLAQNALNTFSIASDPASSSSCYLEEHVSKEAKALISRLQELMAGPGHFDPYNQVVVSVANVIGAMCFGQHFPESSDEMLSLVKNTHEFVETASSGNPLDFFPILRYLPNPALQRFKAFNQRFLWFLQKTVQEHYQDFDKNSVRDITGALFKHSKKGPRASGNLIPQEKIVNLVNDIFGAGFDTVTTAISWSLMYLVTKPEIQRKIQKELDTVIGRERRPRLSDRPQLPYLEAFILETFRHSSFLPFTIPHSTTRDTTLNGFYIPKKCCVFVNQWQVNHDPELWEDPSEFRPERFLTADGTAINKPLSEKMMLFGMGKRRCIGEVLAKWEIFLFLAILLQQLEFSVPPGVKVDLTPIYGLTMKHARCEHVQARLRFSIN
Nuclear receptor subfamily 1 group I member 3 (Homo sapiens), sequence (Q14994 whole entry, looked up): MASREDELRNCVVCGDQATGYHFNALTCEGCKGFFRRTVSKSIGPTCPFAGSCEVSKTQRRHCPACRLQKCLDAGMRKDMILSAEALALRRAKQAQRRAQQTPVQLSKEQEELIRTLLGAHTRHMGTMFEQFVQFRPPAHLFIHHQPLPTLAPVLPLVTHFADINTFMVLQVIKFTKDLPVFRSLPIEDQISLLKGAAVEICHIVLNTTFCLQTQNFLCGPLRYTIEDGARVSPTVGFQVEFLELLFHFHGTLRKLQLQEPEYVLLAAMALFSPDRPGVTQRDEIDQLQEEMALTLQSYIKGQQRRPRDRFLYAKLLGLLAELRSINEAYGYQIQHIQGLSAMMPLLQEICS

C=CC(=O)Nc1cccc(Nc2nc(Nc3ccccc3)ncc2C)c1
inactive: Potency [5]
active: Potency [1] 18.4 µM | Potency [2] 13 µM | Potency [3] 8.2 µM | Potency [4] 8.2 µM

O=C(O[C@@H]1Cc2c(O)cc(O)cc2O[C@H]1c1cc(O)c(O)c(O)c1)c1cc(O)c(O)c(O)c1
active: Potency [12] 12.6 µM
inactive: Potency [1] | Potency [2] | outcome [6] | outcome [7] | outcome [8] | outcome [9] | outcome [10] | outcome [11] | outcome [13] | outcome [14] | max response [15] -4.04% | outcome [16] | outcome [17] | outcome [18] | outcome [19]
